Experimental data published in PubChem BioAssay (Tox21).
The source made the active and inactive calls. Calls come from the whole dose curve; as a rule, active = well fitted curve in the direction sought with a large enough effect in the repeat runs; inconclusive = weak or mixed curves; inactive = flat fitted curve, though single readings scatter.

Experiment: qHTS assay to test for compound auto fluorescence at 535 nm (green) in HEK293 cells (AID 720680)
Settings: green autofluorescence 485/535 nm; series mostly up to 46 µM; fluorescence, % of fluorescein: at the top concentration
Excerpt: U.S. Tox21 Program National Center for Advancing Translational Sciences [NCATS] NIH Chemical Genomics Center [NCGC] U.S. Environmental Protection Agency [EPA] National Institutes of Environmental Health Sciences [NIEHS] National Toxicology Program [NTP] U.S. Food and Drug Administration [FDA] Tox21 Assay Overview: Compound auto fluorescence often interferes with screening of the compound library against various biological targets and signaling pathways. Some of these compounds may have fluorophoric properties. Such properties may interfere with the assay outputs resulting in false positives and/or negatives. To decrease such complications and ensure the compound activities are relevant in terms of biological response, the Tox21 10K compound library was screened for auto fluorescence. From the fluorophores used as reporter signals in our screening assays, the auto fluorescence equivalencies of compounds against three fluorophores have been evaluated: Triamterene, Fluorescein and Rose Bengal sodium for blue, green and red fluorescence, respectively. The fluorescence intensities were measured using Excitation/Emission wavelengths at 405/460nm, 485/535nm and 540/590nm for blue, green and red labels, respectively. This assay includes the green fluorescence data.
Tox21 Assay Protocol Summary: 2,000 HEK293 cells in 5 uL of culture medium containing 10% dialyzed FBS per well were dispensed into black wall/clear bottom 1536-well plates using a Multidrop Combi Dispenser (Thermo Scientific). The assay plates were incubated for 4-5 hr at 37C to allow cell attachment to the well bottom, followed by the transfer of 23 nL compound or DMSO vehicle by a pintool work station (Kalypsys, San Diego, CA). After the assay plates were incubated overnight at 37C and 5% CO2, fluorescence intensities in the assay plates were measured by an Envision (PerkinElmer, Shelton, CT) plate reader using three labels for measuring blue, green and red fluorescence at […] 460, 535 and 590nm respectively.
% is set by controls: 0 for no effect and ±100 for the full control effect.

| Compound | fluorescence, % of fluorescein | outcome |
| --- | --- | --- |
| C1CCc2nnnn2CC1 | 0.157% (inactive) | – |
| CS(=O)(=O)c1ccc([C@@H](CC2CCCC2)C(=O)Nc2cnccn2)cc1Cl | -0.121% [at 91.3 µM] (inactive) | – |
| O=C1CCC(c2ccccc2)(C2CCN(Cc3ccccc3)CC2)C(=O)N1 (stereo not given) | 0.151% (inactive) | – |
| C=C1C(CCl)(CCl)C2(Cl)C(Cl)C(Cl)C1(Cl)C2(Cl)Cl (stereo not given) | – | inactive |
| CO/N=C(\C(=O)N[C@@H]1C(=O)N2C(C(=O)O)=C(CSc3nc(C)c(CC(=O)O)s3)CS[C@H]12)c1csc(N)n1 | 0.0809% (inactive) | – |
| Cc1cnc(C(=O)O)c[n+]1[O-] | – | inactive |
| Cc1cn([C@H]2C[C@H](O)[C@@H](CO)O2)c(=O)[nH]c1=O | -0.0015% (inactive) | – |
| CC[C@@]1([C@@H]2O[C@@H]([C@H]3O[C@@](O)(CO)[C@H](C)C[C@@H]3C)C[C@@H]2C)CC[C@H]([C@]2(C)CC[C@]3(C[C@H](O)[C@@H](C)[C@@H]([C@@H](C)[C@@H](OC)[C@H](C)C(=O)O)O3)O2)O1 (stereo in doubt) | – | inactive |
| C=CC1=C(C(=O)O)N2C(=O)[C@@H](NC(=O)/C(=N\O)c3csc(N)n3)[C@H]2SC1 (stereo in doubt) | – | inactive |
| CC(C)Cc1ccc([C@H](C)C(=O)O)cc1 | -0.0206% (inactive) | – |
| CC(C)(C)c1ccc2c(S(=O)(=O)O)c(C(C)(C)C)ccc2c1 | – | inactive |
| CN[C@H](CC(C)C)C(=O)N[C@H]1C(=O)N[C@@H](CC(N)=O)C(=O)N[C@H]2C(=O)N[C@H]3C(=O)N[C@H](C(=O)N[C@@H](C(=O)O)c4cc(O)cc(O)c4-c4cc3ccc4O)[C@H](O)c3ccc(c(Cl)c3)Oc3cc2cc(c3O[C@@H]2O[C@H](CO)[C@@H](O)[C@H](O)[C@H]2O[C@H]2C[C@](C)(N)C(O)[C@H](C)O2)Oc2ccc(cc2Cl)[C@H]1O (stereo not given in full) | – | inactive |
| CCOc1cc(CC(=O)N[C@@H](CC(C)C)c2ccccc2N2CCCCC2)ccc1C(=O)O | 0.0692% [at 18.6 µM] (inactive) | – |
| CC1(C)S[C@@H]2[C@H](N3C(=O)C(c4ccccc4)NC3(C)C)C(=O)N2[C@H]1C(=O)O (stereo not given in full) | -0.0404% (inactive) | – |
| CNCC(=O)N[C@@H](CCCN=C(N)N)C(=O)N[C@H](C(=O)N[C@@H](Cc1ccc(O)cc1)C(=O)N[C@H](C(=O)N[C@@H](Cc1cnc[nH]1)C(=O)N1CCC[C@H]1C(=O)N[C@@H](C)C(=O)O)C(C)C)C(C)C | -0.0134% (inactive) | – |
| CC(=O)Nc1ccc(OC(C)=O)cc1 | 0.0633% (inactive) | – |
| CCCCCCCCCCCCCCCCC(C(=O)O)C(O)(CC(=O)O)C(=O)O (stereo not given) | -0.0627% (inactive) | – |
| CON=C1C[C@]2(C[C@@H]3C[C@@H](C/C=C(\C)C[C@@H](C)/C=C/C=C4\CO[C@@H]5[C@H](O)C(C)=C[C@@H](C(=O)O3)[C@]45O)O2)O[C@H](/C(C)=C/C(C)C)[C@H]1C | – | inactive |
| C/C(=C\C(=O)OCCCCCCCCC(=O)O)C[C@@H]1OC[C@H](C[C@@H]2O[C@H]2[C@@H](C)[C@H](C)O)[C@@H](O)[C@H]1O | -0.0966% (inactive) | – |
| CO[C@H](C(=O)[C@@H](O)[C@@H](C)O)C1Cc2cc3cc(O[C@H]4C[C@@H](O[C@H]5C[C@@H](O)[C@H](O)[C@@H](C)O5)[C@@H](O)[C@@H](C)O4)c(C)c(O)c3c(O)c2C(=O)[C@H]1O[C@H]1C[C@@H](O[C@H]2C[C@@H](O[C@H]3C[C@](C)(O)[C@H](O)[C@@H](C)O3)[C@H](O)[C@@H](C)O2)[C@H](O)[C@@H](C)O1 (stereo not given in full) | – | inactive |

| Compound | fluorescence, % of fluorescein | outcome |
| --- | --- | --- |
| CSCC[C@H](NC(=O)[C@H](Cc1ccc(OS(=O)(=O)O)cc1)NC(=O)[C@@H](N)CC(=O)O)C(=O)NCC(=O)N[C@@H](Cc1c[nH]c2ccccc12)C(=O)N[C@@H](CCSC)C(=O)N[C@@H](CC(=O)O)C(=O)N[C@@H](Cc1ccccc1)C(N)=O | – | inactive |
| Clc1nc(C(Cl)(Cl)Cl)c(Cl)c(Cl)c1Cl | 0.0459% [at 91.3 µM] (inactive) | – |
| Nc1c(CC(=O)O)cccc1C(=O)c1ccccc1 | – | inactive |
| COc1cccc(-c2ccc(/C=C\CN3CCCCCC3)cc2Cl)c1 | -0.0414% [at 91.3 µM] (inactive) | – |
| CO[C@H]1C[C@H](O[C@H]2[C@H](C)[C@@H](O[C@@H]3O[C@H](C)C[C@H](N(C)C)[C@H]3O)[C@@H](C)C[C@]3(CO3)C(=O)[C@H](C)[C@@H](O)[C@@H](C)[C@@H](C)OC(=O)[C@@H]2C)O[C@@H](C)[C@@H]1O | -0.0816% [at 18.6 µM] (inactive) | – |
| CC(C)(O/N=C(\C(=O)N[C@@H]1C(=O)N2C(C(=O)[O-])=C(C[n+]3ccccc3)CS[C@H]12)c1csc(N)n1)C(=O)O | -0.0006% [at 18.6 µM] (inactive) | – |
| C[C@]12O[C@H](C[C@]1(O)CO)n1c3ccccc3c3c4c(c5c6ccccc6n2c5c31)CNC4=O | -1.12% (inactive) | – |
| C[C@@H]1C(=O)NC2=Nc3cccc(Cl)c3CN21 | -0.132% (inactive) | – |
| S=C1NC=NC2N=CNC12 (stereo not given) | -0.19% [at 91.3 µM] (inactive) | – |
| CC(=O)O[C@H]1C[C@@H]2CC[C@@H]3[C@H](CC[C@@]4(C)[C@H]3C[C@H]([N+]3(C)CCCCC3)[C@@H]4OC(C)=O)[C@@]2(C)C[C@@H]1[N+]1(C)CCCCC1 | -0.0243% (inactive) | – |
| C=CCc1cc(S(=O)(=O)c2ccc(O)c(CC=C)c2)ccc1O | -0.0228% [at 91.3 µM] (inactive) | – |
| CCCCCCCCCCCCCCCC(=O)OC[C@H](COP(=O)([O-])OCC[N+](C)(C)C)OC(=O)CCCCCCCCCCCCCCC | -0.12% (inactive) | – |
| CCc1ncnc2cc(OC)c(OC)cc12 | 0.0004% (inactive) | – |
| COC(=O)C[C@](O)(CCCC(C)(C)O)C(=O)O[C@@H]1C(OC)=CC23CCCN2CCc2cc4c(cc2[C@H]13)OCO4 (stereo not given in full) | – | inactive |
| O=C1OC(=O)c2cc(-c3ccc4c(c3)C(=O)OC4=O)ccc21 | 0.0175% [at 91.3 µM] (inactive) | – |
| O=C(O)c1cc(O)c2c(c1)[C@H]([C@H]1c3cc(C(=O)O)cc(O)c3C(=O)c3c(O[C@@H]4O[C@H](CO)[C@@H](O)[C@H](O)[C@H]4O)cccc31)c1cccc(O[C@@H]3O[C@H](CO)[C@@H](O)[C@H](O)[C@H]3O)c1C2=O | -0.0738% (inactive) | – |
| O=[N+]([O-])c1ccc(O)c2ncccc12 | -0.167% (inactive) | – |
| OCC1(CO)COC(C(Cl)(Cl)Cl)OC1 | 0.0253% (inactive) | – |
| c1ccc2c(c1)OCC(CN1CCCCC1)O2 (stereo not given) | -0.0087% (inactive) | – |
| C[C@@H]1C[C@H]2[C@@H]3C[C@H](F)C4=CC(=O)C=C[C@]4(C)[C@@]3(Cl)[C@@H](O)C[C@]2(C)[C@H]1C(=O)COC(=O)C(C)(C)C | 0.0939% (inactive) | – |
